# Laboratory results reported in ChEMBL document CHEMBL4513216, “Probing the Open Global Health Chemical Diversity Library for Multistage-Active Starting Points for Next-Generation Antimalarials” (ACS Infect Dis, 2020).
# Out of some 69,000 compounds screened, about 8,600 (12%) showed an effect of 50% or more. For the sample, strong results were picked, then their nearest neighbours and some compounds at random.
# Test system: Plasmodium berghei
# Assay: Screen against P. berghei liver stage (PbLuc), transformed with Luciferase, at 10uM
# Type: functional, HepG2
# Conditions: tested at 10 uM
row,SMILES,INHIBITION
1,CCC(Nc1nccc(C2CCCC2)n1)c1ccncc1 (centres undefined),84.1%
2,CCc1cccc(OC2CN(C(=O)[C@@H](N)[C@@H](C)O)C2)c1,62.4%
3,Cc1cccc(CN2C(=O)CC[C@@H]3[C@H]2CCN3Cc2ccc(F)cc2)n1,69.5%
4,c1cc2c(cc1CN1CC[C@H]3CO[C@H](CN4CCCC4)[C@H]3C1)OCO2,10.5%
5,COc1ccc(NS(=O)(=O)C=c2[nH]c(=O)n3cccc3c2=O)cc1Cl,86.4%
6,COCCN(Cc1cccc(O)c1)CC1CC1,45.2%
7,CC(C)COc1cncc(N2CCCC(CC(N)=O)C2)n1 (centres undefined),4.82%
8,CCOc1cc([C@@H]2N[C@H](c3nccs3)Cc3ccsc32)ccc1OC,25.05%
9,CCN(CC)c1ccc(NC(=O)NCC2CCOC2)cn1 (centres undefined),-45.3%
10,O=C1NC2(CCN(Cc3ccc(F)cc3)CC2)CC1c1ccncc1 (centres undefined),35.4%
11,O=C1NCC2(CCCN(Cc3ccccc3OCCO)C2)O1 (centres undefined),44.3%
12,CCN(CC)c1ncnc2c1CCN(CC1CCOCC1)CC2,41.6%
13,O=C(NC1CCCN(c2ccccc2Cl)C1)c1ccc(=O)[nH]n1 (centres undefined),28.7%
14,COc1ccc(C(C)Nc2nc3c(C)nn(C)c3c(=O)n2C)cc1 (centres undefined),-45.2%
15,O=C(CN1CCSC(c2ccccc2)C1)NCc1ccccn1 (centres undefined),31.9%
16,O=C(CN1CCCC1Cn1cncn1)NCCOc1ccc(F)cc1 (centres undefined),42.9%
17,O=C(NCc1cccnc1)[C@@H]1C[C@H]2[C@H](CCN2c2ncccn2)O1,73%
18,CS(=O)(=O)c1ccc(CNC(=O)N2CCC(C(N)=O)CC2)cc1,-60.8%
19,CCOc1cc([C@H]2N[C@@H](c3nc(C)cs3)Cc3ccsc32)ccc1OC,75%
20,Cc1cnccc1NCCNC(=O)C1CCCN(Cc2ccco2)C1 (centres undefined),24.3%
21,Cc1ccc(C(=O)Cc2c(Cl)nc3n(C)c(=O)n(C)c(=O)n23)cc1,85%
22,CCN(Cc1cccnc1)C1CCN(c2ccccc2)C1=O (centres undefined),-2.27%

row,SMILES,INHIBITION
1,CC(C)c1noc(CN2CCN(C(=O)c3cccc(F)c3)CC2)n1,-31.5%
2,Cc1ncc(C(=O)N2CCC(C(=O)NC3CCCC3)C2)c(C)n1 (centres undefined),19.3%
3,O=C(Cc1ccc(Cl)cc1)N1CCC(O)(C(F)(F)F)C1 (centres undefined),-55%
4,CN1C[C@H](COCC2CC2)[C@H]2CCN(Cc3ccco3)CC[C@H]2C1=O,33.4%
5,CCc1nnc(CN(C)Cc2cccc(C(=O)Nc3nccs3)c2)o1,70.9%
6,CCN1CCC(CNC(=O)C2(c3cccc(C)c3)CC2)C1 (centres undefined),37%
7,CN(C)C(=O)c1cn2cc(-c3ccccc3Cl)n(CC3CC3)c(=O)c2n1,-0.273%
8,CCC[C@H]1CN(Cc2ccc(N(C)C)nc2)C[C@@H]1NC(=O)CSC,33.1%
9,CS(=O)(=O)CCCNCc1c(Cl)cccc1N1CCCC1,26.4%
10,Cc1nn(C)c(C)c1CCC(=O)NCc1cccnc1OC1CCCC1,56.6%
11,CCCS(=O)(=O)N1CCC2(CN(c3ccsc3)C(=O)CN2C)C1 (centres undefined),-24.2%
12,CC(C)c1noc(C(C)Nc2nccc(CCC(F)(F)F)n2)n1 (centres undefined),29.6%
13,CCc1nc(C2CCCN2C(=O)c2cnc[nH]2)no1 (centres undefined),37.9%
14,CN1CCC(c2nc3ccc(-c4cccc(F)c4)cn3n2)CC1,33.5%
15,CC(C)C(=O)Nc1cccc(C(=O)Nc2ccccn2)c1,8.99%
16,Cc1nc(CSCCC(=O)NCc2ccc(N(C)C)cc2)cs1,-58%
17,Cc1occc1C(=O)N1C[C@@H]2CCCO[C@@H]2[C@H](NC(=O)CC2CC2)C1,62.9%
18,Cn1cc(CN2CC(C(=O)Nc3ccccc3)C3(CCOCC3)C2)cn1 (centres undefined),48.2%
19,Cc1cc(CN(CC(N)=O)CC(C)C)no1,7.39%
20,NC(=O)c1ccc(CN2CCCC(N3CCCCCC3)C2)cc1 (centres undefined),22%
21,COc1cccc(S(=O)(=O)N2CCn3cnc(COCC4CC4)c3C2)c1,15.9%
22,Cn1ccnc1CN1CCC(Cc2ccccn2)CC1,38.2%

row,SMILES,INHIBITION
1,O=C(c1ccoc1)N(Cc1cccnc1)C1CC1,17.1%
2,CC(=O)NC1CCCN(C(=O)NCc2cc[nH]n2)C1 (centres undefined),31.9%
3,Cc1ccc(-c2nc3c([nH]2)CCNC3C(=O)O)c2cccnc12 (centres undefined),-6.83%
4,CCn1ccnc1CN1CCN(C(C)C(=O)N2CCCCCC2)CC1 (centres undefined),30.6%
5,Cc1cc(NC(=O)NC2CCCc3c2cnn3CCO)n(C)n1 (centres undefined),-39.9%
6,CS(=O)(=O)N1CCC(c2nnc3ccc(C(=O)N4CCCC4)cn23)C1 (centres undefined),40.4%
7,CS(=O)(=O)Cc1nc(CNc2c(F)cc(F)cc2F)cs1,40.4%
8,CC(C)N1CCCn2nc(C(=O)NCc3ccccc3F)cc2C1,62.6%
9,CCc1nccn1C1CCCN(C(=O)c2ccn(C)c(=O)c2)C1 (centres undefined),2.9%
10,CC(=O)N1CCC(c2cc(C(F)(F)F)nc3nccn23)CC1,61.9%
11,COCCCC(=O)NC1(c2cccc(Br)c2)CC1,32.5%
12,Cc1ccc2c(c1)[C@@H](CC(=O)N1CCN(C)CC1)CCO2,-12.2%
13,Cc1ccccc1C(O)c1ccncc1 (centres undefined),1.95%
14,Cn1nnnc1SC1CCc2ccccc2NC1=O (centres undefined),56.3%
15,Cc1nc(CN2C(=O)CC[C@H]3[C@@H]2CCN3C(=O)c2ccsc2)cs1,4.55%
16,c1cc(C2CN(C3CCCCC3)C2)n[nH]1,15.92%
17,COC(=O)CCNC(=O)c1nc(NS(=O)(=O)c2ccccc2)sc1C,32.2%
18,Cn1ccnc1CN1CCC2(CC(=O)N(c3cncnc3)C2)C1 (centres undefined),33.5%
19,CC(C)CC(=O)N1CCCC1c1ccsc1 (centres undefined),-8.66%
20,Cc1cccc(CN2CCC3(CC2)NC(=O)C[C@H]3c2cnn(C)c2)n1,1.61%
21,CC(c1cccc(-c2nccn2CCc2cn[nH]c2)c1)N(C)C (centres undefined),85.9%
22,Cc1nc2c(C)cccc2cc1C(=O)N1CCC2(CCN(C)CC2)C1,-17.7%

row,SMILES,INHIBITION
1,O=C1Nc2ccccc2CC12CCCN2Cc1ccccn1 (centres undefined),27.5%
2,Cc1nncn1CCNC(=O)C(C)(C)c1cccc(C(F)(F)F)c1,-0.758%
3,COCCOc1ccc(CNC2CCc3ncnn3C2)cc1OC (centres undefined),49.5%
4,Cc1cc(N2CCCN(C(=O)Cc3cccnc3)CC2)ccn1,58.6%
5,O=c1[nH]c2cn(-c3cccc(Cl)c3)c(=O)n2n1Cc1cccc(F)c1,34%
6,O=c1[nH]c2nc(N3CCCCCC3)ncc2c(=O)n1-c1cccc(F)c1,21.7%
7,Cc1noc([C@@H]2C[C@H]3OCC[C@H]3N(Cc3cc(C)c(C)o3)C2)n1,57.9%
8,O=C(NCC1CCN(CCc2ccccc2)C1)c1c(F)cccc1F (centres undefined),45.1%
9,CCn1c(CN2CCN(CCOC)CC2)nc2c(F)cccc21,46.95%
10,O=C(c1ccc(Br)o1)N1CCN(Cc2ccc(F)cc2)CC1,62.5%
11,Cc1cnn(C2CCCN(C(=O)c3ccc(N(C)C)nn3)C2)c1 (centres undefined),11.6%
12,Cc1cc(C(=O)O)c2c(Br)cccc2n1,8.7%
13,CS(=O)(=O)c1ccc(CNC(=O)Nc2cn[nH]c2)cc1,-21.7%
14,NC(=O)c1ccc(CNC(=O)Nc2cn[nH]c2)cc1,72.9%
15,CC(=O)NC(C(=O)N1CCn2cncc2C1)C(C)C (centres undefined),29.8%
16,CS(=O)(=O)N1Cc2ccccc2C2(CCN(C(=O)c3ccno3)CC2)C1,55.7%
17,CCCC(=O)NCCCn1ncc2c(C)cccc21,2.69%
18,Cn1cccc1C(=O)NC[C@]12COC[C@H]1CN(Cc1nccs1)C2,-30.6%
19,CN(C)c1ncccc1CNS(=O)(=O)c1ccccc1Cl,-4.16%
20,CC(=O)N1CCC2(CC1)CC(N1CCOCC1)c1ccc(C)cc12 (centres undefined),-39.2%
21,CCc1ncc2c(n1)CN(c1cc(N3CCN(C)CC3)nc(N)n1)C2,19.7%
22,CNC(=O)[C@@]12CCO[C@@H]1CCN(S(=O)(=O)c1ccccc1)C2,42.7%

row,SMILES,INHIBITION
1,Cn1cc(CN2CCC3(CC2)CCN(Cc2ccccn2)CC3)cn1,41.2%
2,CC(C)c1ocnc1C(=O)N1CC(=O)Nc2cccnc21,37.1%
3,CCOCC1CN(CCOc2ccc(Cl)cc2)Cc2c1cnn2C (centres undefined),19.8%
4,O=C(c1cnc2ccc(F)cc2c1NCc1ccco1)N1CCCC1,37.2%
5,O[C@@H]1CN(CC2=Cc3cc(Cl)ccc3OC2)CC[C@H]1N1CCCCCC1,31.9%
6,O=C(c1ccccc1)N1CCC2(CC1)CNc1c(F)cccc12,60.3%
7,Cc1nc(C)n(CC2CN(Cc3nc4ccccc4n3C)CCO2)n1 (centres undefined),22.3%
8,O=C(NC[C@H]1OC[C@@H](NC2CCC2)[C@@H]1O)c1cccs1,18.4%
9,CCN1CCCC(O)(c2nc(C)c(CCOc3ccccc3Cl)s2)CC1 (centres undefined),28%
10,Cc1ccc(C(NC(=O)Cn2cc(C3CC3)nn2)C2CC2)cc1 (centres undefined),8.08%
11,c1ccc(CCc2n[nH]c(C3CCC3)n2)cc1,-31.9%
12,CC(C)c1cc(C(=O)N2CCOCC2CC(=O)c2ccco2)nn1C (centres undefined),-4.35%
13,CCc1noc(CN2CCN(CCO)CC2)n1,15.8%
14,CN(Cc1ccco1)Cc1ccccc1CNC(=O)c1cc[nH]n1,30.1%
15,CCCc1nnc(N2CC[C@@](O)(C3CCOCC3)[C@H](C)C2)s1,60.3%
16,Cn1cc(C2=CCN(CCCC(=O)Nc3ccc(C#N)cc3)CC2)cn1,50.4%
17,Cc1cc(C)n(C2CCCN(C(=O)c3ccc4c(c3)COC4)C2)n1 (centres undefined),15.815%
18,O=C(CN1CCC(c2nnc(C(F)(F)F)o2)CC1)NCc1ccccc1,-3.48%
19,Cc1ccc2[nH]c(=O)cc(C(=O)NCCCn3nccc3C3CC3)c2c1,-7.16%
20,Cc1cn2c(n1)C(CNCC1=Cc3ccccc3OC1)CCC2 (centres undefined),88.5%
21,COc1c(CNCc2cccc(Cn3cncn3)c2)c(C)nn1C,-21.8%
